# Experimental data taken from PubChem BioAssay AID939 (National Center for Advancing Translational Sciences (NCATS), 2007).
# Records with an inconclusive call do not appear. Values without a mark were called inactive. Activity calls are given as the source filed them. The call rests on the fitted dose curve; in most records, active means well fitted activation curve with a large enough effect in the main read-out, with a control signal flat; inconclusive means small, poorly fitted or top-dose-only effect, or effect the other way, or a change in a side signal; inactive means no such curve, though single readings can be large or run the other way.
# Target: Thyrotropin receptor (Homo sapiens) (UniProt P16473)
# Sequence (P16473 whole entry, looked up): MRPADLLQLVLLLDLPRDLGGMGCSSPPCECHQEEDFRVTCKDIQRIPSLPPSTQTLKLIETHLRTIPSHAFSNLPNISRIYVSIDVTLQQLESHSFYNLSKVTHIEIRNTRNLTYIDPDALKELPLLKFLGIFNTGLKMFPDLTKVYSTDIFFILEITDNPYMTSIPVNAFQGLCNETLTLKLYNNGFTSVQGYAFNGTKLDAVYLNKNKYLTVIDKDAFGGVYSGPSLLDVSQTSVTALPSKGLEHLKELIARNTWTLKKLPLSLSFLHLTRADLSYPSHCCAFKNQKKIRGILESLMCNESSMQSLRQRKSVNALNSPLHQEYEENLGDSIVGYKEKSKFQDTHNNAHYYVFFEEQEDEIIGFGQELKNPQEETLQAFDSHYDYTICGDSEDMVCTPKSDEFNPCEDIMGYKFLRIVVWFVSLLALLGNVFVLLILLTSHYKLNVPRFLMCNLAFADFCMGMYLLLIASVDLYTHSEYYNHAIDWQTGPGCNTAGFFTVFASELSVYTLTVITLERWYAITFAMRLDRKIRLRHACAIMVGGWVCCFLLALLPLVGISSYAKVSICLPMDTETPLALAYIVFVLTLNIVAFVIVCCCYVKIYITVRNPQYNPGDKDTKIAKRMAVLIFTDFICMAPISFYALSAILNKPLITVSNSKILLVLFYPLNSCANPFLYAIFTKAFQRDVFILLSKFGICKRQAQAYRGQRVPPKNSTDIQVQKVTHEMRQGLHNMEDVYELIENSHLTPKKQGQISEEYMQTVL
# Assay: Confirmation Concentration-Response Assay for Agonists of the Thyroid Stimulating Hormone Receptor; on activation: % of control where 0% means no effect
# Settings: HEK293 TSHR-CNG cells, membrane potential dye, cAMP; series mostly up to 25.6 µM; activation: at the top concentration
# Excerpt: NIH Chemical Genomics Center [NCGC] NIH Molecular Libraries Screening Centers Network [MLSCN] MLSCN Grant: 1 X01 MH080680-01 PI Name: Dr. Marvin Gershengorn, NIH NCGC Assay Overview: Thyroid Stimulating Hormone Receptor TSH is an alpha/beta heterodimeric glycoprotein hormone secreted from the anterior pituitary gland which belongs to the glycoprotein hormone family. The actions of TSH are mediated by a seven-transmembrane receptor, which upon TSH binding couples preferentially to the G-alpha (s) protein (Gs), resulting in activation of adenylate cyclase and increase in cyclic adenosine 3', 5' monophosphate (cAMP). The TSH receptor (THSR) is mainly expressed in thyroid follicular cells and regulates their growth and function. Recombinant TSH is used to activate TSHR in patients with thyroid cancer receiving thyroid hormone suppression therapy and to screen for residual tumor after surgery, but it is expensive and must be administered intramuscularly. An orally active small molecule TSHR agonist would serve as an invaluable research tool for studying TSHR pharmacology and physiology, and would have multiple advantages in therapeutic settings. However, no selective small molecule agonist of the TSH receptor exists, and no small molecule screen for TSHR agonists has ever been reported. This cell based assay utilized a cyclic nucleotide gated ion channel (CNG) as a biosensor for cAMP induction by potential TSHR agonists. TSHR cell line HEK 293 cells stably expressing the TSHR as well as a modified CNG were purchased from BD biosciences. Stimulation of cAMP production causes the CNG to open and subsequent membrane depolarization to occur. A fluorescent membrane potential dye (BD biosciences) was utilized to detect cAMP stimulation in TSHR cells. The cells were maintained in DMEM medium (Invitrogen) containing 10 % FBS (Hyclone), 100 units/ml Penicillin, 100 ug/ml Streptomycin (Invitrogen), and 250 ug/ml Geneticin (Invitrogen) and 1 ug/ml Puromycin (Invitrogen) at 37C in 5% CO2. HEK 293 cells expressing CNG but without TSHR (parental cells) were used in concert to control for compounds signaling through endogenous receptors and targets of HEK 293 cells.
# NCGC Assay Protocol Summary: High Throughput Screening. Freshly passaged cells (TSHR or parental) were dispensed into 1536-well assay plates at 4 ul/well in DMEM containing phenol red (Invitrogen), 10% FCS (Hyclone), and 100 units/ml Penicillin, 100 ug/ml Streptomycin (Invitrogen) and incubated at 37 C with 5% CO2 for 20 to 36 hrs before the robotic screening. The screen was initiated by addition of 4 ul/well membrane potential dye containing 100 uM RO 20-1724 (Sigma Aldrich), followed by 60 min incubation at room temperature to allow for dye equilibration across the cell membrane. 23 nl/well compound or control was then added to the assay plates, which were incubated for additional 30 min before reading a Envision fluorescence plate reader (Perkin Elmer) in bottom-read mode for fluorescence intensity (emission at 590 nm). Keywords: Thyroid-stimulating hormone TSH, TSHR, TSHR agonist, quantitative high throughput screening, qHTS, HTS, probe identification, CNG, cAMP, cyclic nucleotide gated ion channel PubChem
# Potency means the concentration at half of the fitted maximal effect.
SMILES,activation,Potency
Cc1cccc(NC(=O)CSc2nnc(-c3ccccc3)n2N)c1C,22.7%,–
CCc1ccccc1NC1=NCC(=O)N1Cc1ccc(OC)cc1,–,12.6 µM (active)
Cc1cc(Cl)c(S(=O)(=O)Nc2ccc3c(c2)OCO3)cc1OCC(N)=O,-7.58% [at 32.9 µM],–
Cc1occc1-c1nnc(SCC(=O)Nc2ccccc2)n1C(C)c1ccccc1 (stereo not given),–,12.6 µM (active)
Cc1ccc(S(=O)(=O)NC(=O)Nn2c(C)nnc2C)cc1,14.5%,–
COc1cc(NC(=O)c2cc(-n3cnnc3)ccc2Cl)cc(OC)c1,-15.6%,–
CCOC(=O)N1CCC(NC(=O)c2ccc(CNS(=O)(=O)c3ccc(F)cc3)cc2)CC1,18% [at 32.9 µM],–
Cc1ccccc1-c1nc(CN2CCC(C(=O)N3CCN(c4ccccn4)CC3)CC2)c(C)o1,3.04%,–
CC(C)CC(=O)Nc1cccc(-c2cn3ccsc3n2)c1,-14.2% [at 32.9 µM],–
COc1cccc(C(c2nnnn2Cc2ccccc2)N2CCN(C(=O)c3ccco3)CC2)c1OC (stereo not given),-7.01% [at 32.9 µM],–
Cc1ccc(S(=O)(=O)N2CCC(C(=O)NCCCN3CCCCCC3)CC2)cc1,13.1% [at 32.9 µM],–
O=C(COC(=O)C12CC3CC(CC(C3)C1)C2)NCc1ccco1,–,2 µM (active)
Oc1ccccc1Cn1c(-c2ccccc2O)nc2ccccc21,–,12.6 µM (active)
COc1ccc(-c2ccc(-c3noc(C)n3)c(OC)n2)cc1,-6.03% [at 32.9 µM],–
COc1cc(/C=N/n2c(SC)nnc(C(C)(C)C)c2=O)ccc1O,-13%,–
O=C(CN(Cc1ccc(F)cc1)S(=O)(=O)c1ccccc1)N1CCCCC1,–,10 µM (active)
O=C(CN(Cc1ccccc1Cl)C(=O)Cn1nnc(-c2cccs2)n1)NCC1CCCO1 (stereo not given),11.5% [at 32.9 µM],–
COCCNC(=O)C(c1ccccc1)N(Cc1cccs1)C(=O)Cn1nnc2ccccc21 (stereo not given),16% [at 32.9 µM],–
Cc1occc1-c1nnc(SCC(=O)NCc2ccc3c(c2)OCO3)n1CC(C)C,–,12.6 µM (active)
Cc1nn(-c2ccccc2)c(N2CCCC2)c1/C=N/n1cnc2scc(-c3ccccc3)c2c1=O,–,1.58 µM (active)

SMILES,activation,Potency
C=CCn1c(COc2ccccc2F)nnc1SCC(=O)N1CC(=O)Nc2ccccc21,4.48%,–
Cc1ccccc1NC(=O)N1C2CCCC1CC(NC(=O)C1CC1)C2 (stereo not given),18.7%,–
COc1ccc(C(=O)N(Cc2ccco2)Cc2cccs2)c(O)c1,–,1 µM (active)
COc1cccc(C2CC(c3ccccc3OC)n3nc(N)nc3N2)c1 (stereo not given),15.4%,–
CCn1c(=O)c(C(=O)CN2CCCc3ccccc32)c(N)n(Cc2ccccc2)c1=O,-31.3%,–
CC1(C)c2ccccc2N2CCC(=O)NC21/C=C/c1ccco1 (stereo not given),–,6.31 µM (active)
O=C(C1COc2ccccc2O1)N1CCCC1 (stereo not given),-9.39%,–
Cn1c(=O)[nH]c(=O)c2c1nc(N1CCCCCC1)n2CCCSc1nc2ccccc2o1,-24.4%,–
Cc1onc(-c2ccccc2Cl)c1C(=O)Nc1ccc(-n2nncc2-c2ccco2)cc1,–,12.6 µM (active)
CCOc1ccc(N(CC(=O)Nc2ccc(C)cc2)S(=O)(=O)c2c(C)noc2C)cc1,18.2%,–
Cc1ccccc1NC(=O)CSc1nnc(-c2ccoc2C)n1CCc1ccccc1,–,6.31 µM (active)
NC(=O)c1nsc(C(=O)N(CC(=O)NCc2ccc3c(c2)OCO3)C2CCCC2)c1N,–,12.6 µM (active)
CCOC(=O)c1ccc(NC(=O)c2ccc(CN3CCOCC3)cc2)cc1,-4.24% [at 32.9 µM],–
COc1ccc(C2Nc3ccccc3C(=O)N2Cc2ccco2)cc1COc1ccc(NC(C)=O)cc1 (stereo not given),–,0.631 µM (active)
O=C1c2ccccc2C(=O)N1Cc1nc(-c2ccccc2)no1,15.1%,–
Cc1ccc(C)c(Cn2c(C(C)O)nc3ccccc32)c1 (stereo not given),–,3.98 µM (active)
CCCC(=O)C1=C(SCC)CC(C)(C)C(C(=O)OC)C1=O (stereo not given),17.8% [at 32.9 µM],–
COC(=O)c1cc(NC2c3ccccc3C(=O)N2c2cccnc2)cc(C(=O)OC)c1 (stereo not given),–,12.6 µM (active)
Cc1nc2ccc(Br)cn2c(=O)c1Cl,24.6%,–
CC1(C)c2ccccc2N2CC(=O)NC21/C=C/c1ccco1 (stereo not given),–,12.6 µM (active)
